# Data as given in PubChem BioAssay AID624114 (Johns Hopkins Ion Channel Center, 2012).
# The campaign covered roughly 4,000 compounds. About 15 (0.4%) were called active.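 How the source made its calls: active means calcium fluorescence ratio, averaged over duplicates, at least 3 SD of the buffer-well ratio, meaning a nonspecific response in receptor-free cells; inactive means the rest.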 Only a sample is shown.
# Assay: calcium response in parental HEK293 cells, primary screen, counter-screen for MrgX1 allosteric activator project, cell-based, Fluo-4 calcium flux, duplicate (AID 624114);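 further: untransfected parental HEK293 lacking MrgX1 used as counterscreen for MrgX1 allosteric activators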
# Conditions: Fluo-4 fluorescence ratio, at 10 µM
row,SMILES,outcome
1,O=C(NC1CCCCC1)C1c2ccccc2C(=O)N1Cc1ccco1 (stereo not drawn),inactive
2,Cc1cc2oc3ccc(NCCC4CCCN4C)cc3c(=O)c2cc1C (stereo not drawn),inactive
3,COCCCNC(=O)C1CCN(c2ccc(N3CCOCC3)nn2)CC1,inactive
4,Cc1cc(Br)ccc1NC(=O)c1cnc(N2CCN(c3ccccn3)CC2)c2ccccc12,inactive
5,Cc1ccc(S(=O)(=O)N(C)c2nc3ccccc3n3c(C(C)C)nnc23)cc1,inactive
6,CC1CCN(S(=O)(=O)c2nnc(NC(=O)COc3ccccc3F)s2)CC1,inactive
7,Cc1ccc(-c2nn(C(C)(C)C)c3ncnc(N)c23)cc1,inactive
8,CCC1CCCCN1CCNC(=O)c1[nH]c(C)c(C(C)=O)c1C (stereo not drawn),inactive
9,O=C(CSc1ncccn1)NC(=O)NCc1ccccc1,inactive
10,CC1CCCCN1S(=O)(=O)c1ccc(C(=O)Nc2nnc(-c3cccs3)o2)cc1 (stereo not drawn),inactive
11,O=C(Nc1nc2c(F)cc(F)cc2s1)C1COc2ccccc2O1 (stereo not drawn),inactive
12,O=C1C(=O)N(CC2COc3ccccc3O2)c2ccccc21 (stereo not drawn),inactive
13,COc1cccc(CNC(=O)C2CCN(S(=O)(=O)c3cccc4cccnc34)CC2)c1,inactive
14,COc1ccc(C(=O)NC(=S)NNC(=O)CCc2ccccc2)cc1,inactive
15,CCOC(=O)C1=C(O)/C(=C/c2cc(C)n(-c3ccccc3)c2C)N=C1C,inactive
16,Cc1ccc2nc(Nc3ccccc3)cc(C)c2c1,inactive
17,Cc1ccc(Cc2cnc(N)s2)o1,inactive
18,O=C(CSc1nncn1-c1cccnc1)N1CCOCC1,inactive
19,COc1ccc(OC)c(C(=O)c2ccc(Cl)cc2)c1,inactive
20,CCCc1cc(=S)n2c([nH]c3ccccc32)c1C#N,inactive
21,Nc1cc(OC(=O)c2ccccc2Br)nn1S(=O)(=O)c1ccccc1,inactive
22,CC(C)(C)n1c(=O)[nH]c2c(c1=O)CCC2,inactive

row,SMILES,outcome
1,CCOC1CCCCC1NS(=O)(=O)c1ccc(Cl)cc1 (stereo not drawn),inactive
2,C=CCOc1cccc(C2C(C(=O)c3ccc(C)o3)=C(O)C(=O)N2c2nnc(C)s2)c1 (stereo not drawn),inactive
3,Cc1cccc(-n2c(Cc3cc(=O)[nH]c(=O)[nH]3)nnc2SC(C)C)c1,inactive
4,O=C1CCCc2c1nc(-c1cccc(Cl)c1)n2O,inactive
5,Cc1nc(N2CCN(c3ccccn3)CC2)c2c(C)c(C(=O)Nc3ccc(F)c(Cl)c3)sc2n1,inactive
6,Cc1cc(C)n(CCNC(=O)CC2C(=O)NCCN2Cc2ccc(C)o2)n1 (stereo not drawn),inactive
7,COc1ccc(S(=O)(=O)N2CCN(C(=O)NC3CCCCC3)CC2)cc1,inactive
8,CCCCC(=O)Nc1ccc2c(c1)C(=O)NC2=O,inactive
9,Cc1nn(-c2ccccc2)c(C)c1NC(=O)COc1ccc(Cl)cc1Cl,inactive
10,Cc1ccc(-n2[nH]c(C)c(/C=N/N3C(=O)c4cccc5cccc(c45)C3=O)c2=O)cc1,inactive
11,COC(=O)Cc1cc(=O)n(-c2nc3ccccc3s2)[nH]1,inactive
12,O=C1C(Cc2ccc(O)cc2)NC(=S)N1Cc1ccccc1 (stereo not drawn),inactive
13,Clc1ccc(C=NC23CN4CN(CN(C4)C2)C3)cc1,inactive
14,CC(C)CC(=O)NC(=S)NNC(=O)c1cccc([N+](=O)[O-])c1,inactive
15,Cc1[nH][nH]c(=O)c1C(c1ccc(-c2ccc(Cl)cc2)o1)c1c(C)[nH][nH]c1=O,inactive
16,O=C(Oc1ccc(C(=S)N2CCOCC2)cc1)c1ccc(F)cc1,inactive
17,COC(=O)c1ccc(C2C3=C(Nc4nnnn42)c2ccccc2OC3)cc1 (stereo not drawn),inactive
18,Clc1ccc(-c2nc3ccccn3c2CN2CCSCC2)cc1,inactive
19,CCOCc1nnc(NC(=O)CCC2CCCCC2)s1,inactive
20,Cc1ccc2nc(-c3ccc(NC(=O)CN(C)S(=O)(=O)c4ccccc4)cc3)sc2c1,inactive
21,Cc1ccc(N/C(N)=N/c2nc(C(F)(F)F)cc(C(F)(F)F)n2)cc1,inactive
22,Cc1cccc(NC(=O)C(C)N2C(=O)C3C4CC(C(Br)C4Br)C3C2=O)c1 (stereo not drawn),inactive

row,SMILES,outcome
1,O=c1cc(CSc2ccccn2)nc(N2CCN(c3ccccc3)CC2)[nH]1,inactive
2,CCN(c1cccc(C)c1)S(=O)(=O)c1ccc(-c2coc(C)n2)cc1,inactive
3,CC(C)CC(=O)N/C(N)=N/c1nc2ccccc2s1,inactive
4,Cc1nn(-c2ccccc2)c2c1C(c1ccc(F)cc1)C(C#N)=C(N)O2 (stereo not drawn),inactive
5,CCOc1ccc(C(=O)NC2CCN(S(=O)(=O)CC)CC2)cc1,inactive
6,CCOC(=O)CNC(=O)CSc1nc2cccnc2n1CC,inactive
7,Cc1nc(C)c(-c2csc(NCCc3ccccc3)n2)s1,inactive
8,C(=N\n1cnnc1)/c1cccnc1,inactive
9,Cc1cccc(NC(=O)COc2ccccc2C)n1,inactive
10,O=C(Nc1ccc(Br)cc1F)C1CC(=O)N(C2CCCCC2)C1 (stereo not drawn),inactive
11,COc1ccc(Cc2nc(-c3ccccn3)no2)cc1OC,inactive
12,COC(=O)c1ccc(COC(=O)C2CCN(S(=O)(=O)c3c(Cl)cccc3Cl)CC2)o1,inactive
13,COCC(C)NC(=O)c1ccc(Cl)c(Cl)c1 (stereo not drawn),inactive
14,CCOc1ccc(C2=CC(c3ccccc3)n3ncnc3N2)cc1 (stereo not drawn),inactive
15,CCOC(=O)Cc1csc(SCc2cc(=O)oc3cc(O)ccc23)n1,inactive
16,O=C(Nc1ccc(Cl)cc1)Nc1ccc(Oc2cccnc2)nc1,inactive
17,O=C(COc1ccc(Cl)cc1)NC(=S)Nc1ccccc1N1CCOCC1,inactive
18,N#CC1=C(N)Oc2c(sc3ccccc23)C1c1ccco1 (stereo not drawn),inactive
19,O=C(CN1CCN(c2ccccn2)CC1)NC1CCCCC1,inactive
20,COc1ccc(S(=O)(=O)N2CCOCC2)c(C)c1C,inactive
21,Cc1cc2ncn(CCCCOc3ccccc3)c2cc1C,inactive
22,CCN(CC)c1ccc2oc(=O)c(C)nc2c1,inactive

row,SMILES,outcome
1,CN1C(CC(=O)Nc2ccc(Br)cc2)c2ccccc2CC1(C)C (stereo not drawn),inactive
2,COc1ccc(C(=O)NC(=S)NC2CCCCC2)cc1,inactive
3,O=C(Nc1ccccc1Cl)N1CCN(c2ccc3nncn3n2)CC1,inactive
4,COC(=O)c1c(NC(=O)c2c(Cl)cnn2C)sc(C)c1C,inactive
5,CCOC(=O)c1[nH]c2ccc(C)cc2c1N=C(C)N(C)C,inactive
6,Cc1cccc(Cn2cnc3c(N)c(C)c(C)cc32)c1,inactive
7,Cc1ccc(OC(=O)c2cc3ccccc3o2)cc1,inactive
8,CCOC(=O)c1cn(Cc2cccc(C)c2)nn1,inactive
9,C=CCNC(=O)c1csc(-c2ccccc2)n1,inactive
10,O=C(c1cccs1)C1C(c2ccc(Br)cc2)NC(=S)NC1(O)C(F)(F)F (stereo not drawn),inactive
11,CC(=O)Nc1ccc(OC(=O)COc2ccc(Br)cc2)cc1,inactive
12,O=C(c1ccc(O)cc1)c1ccc(C(=O)O)c(C(=O)O)c1,inactive
13,O=C1Cc2ccccc2Sc2ccc(Cl)cc21,inactive
14,CC(Oc1ccc(F)cc1)C(=O)Nc1ccccc1C(=O)NC1CC1 (stereo not drawn),inactive
15,O=C(c1ccc(OC2CCN(C(=O)c3cccnc3)CC2)cc1)N1CCCCCC1,inactive
16,O=C(COC(=O)c1ccc(NS(=O)(=O)c2cccs2)cc1O)Nc1ccc(F)cc1,inactive
17,COc1cc(C(F)(F)F)nc2c(Br)c(C(C)(C)C)nn12,inactive
18,Cc1cc(Nc2cc(N3CCN(C)CC3)nc(Sc3ccc(NC(=O)C4CC4)cc3)n2)n[nH]1,inactive
19,CC(=O)N1c2ccc(S(=O)(=O)N3CCCC(C(=O)Nc4cccc(Cl)c4)C3)cc2CC1C (stereo not drawn),inactive
20,CCCCOC(=O)CNc1nnc(SCC(=O)OCC)[nH]c1=O,inactive
21,COc1ccc(OC)c(Nc2nc3ccccc3n3cnnc23)c1,inactive
22,Fc1cccc(Cl)c1COc1ccc(-c2nnco2)cc1,inactive
